Results published in PubChem BioAssay (EPA / NIEHS).
Active and inactive are the calls of the source. Rule for the calls: active = hit-call score of the fitted dose curve at least 0.9, where 1 is the maximum; inactive = score below 0.9.

Experiment: ATG_AP_2_CIS: Attagene CIS-FACTORIAL HepG2 Assay for human Activator Protein 2 (AP-2) (AID 2282932)
Details: HepG2 AP-2 cis-reporter, Attagene transcription factor profiling; actives raise or lower the signal
Procedure: ATG_CIS is a cell-based, multiplexed-readout assay that uses HepG2, a human liver cell line, with measurements taken at 24 hours after chemical dosing in a 24-well plate.ATG_AP_2_CIS is one of 52 assay component(s) measured or calculated from the ATG_CIS assay. It is designed to make measurements of mRNA induction, a form of inducible reporter, as detected with fluorescence intensity signals by Reverse transcription polymerase chain reaction (RT-PCR) and Capillary electrophoresis technology.Data from the assay component ATG_AP_2_CIS was analyzed into 1 assay endpoint. This assay endpoint, ATG_AP_2_CIS, was analyzed with bidirectional fitting relative to DMSO as the negative control and baseline of activity. Using a type of inducible reporter, measures of mRNA for gain or loss-of-signal activity can be used to understand the reporter gene at the transcription factor-level as they relate to the gene TFAP2A and TFAP2B and TFAP2D. Furthermore, this assay endpoint can be referred to as a primary readout, because this assay has produced multiple assay endpoints where this one serves a reporter gene function. To generalize the intended target to other relatable targets, this assay endpoint is annotated to the dna binding intended target family, where the subfamily is basic helix-turn-helix leucine zipper.
Human liver HepG2 cells are transiently transfected with multiple reporter transcription units (MRTUs) in 6-well plates using FuGene 6 reagent (Roche; 3 ml FuGene/1 mg DNA). The MRTU constructs are regulated by a cis-regulating element (promoter). […] A major difference between the CIS and TRANS system is that in CIS activities of endogenous TFs are measured, whereas the TRANS assay evaluates changes in activities of exogenous, chimeric NR-Gal4 proteins. […] At the end of 24 hour incubation, total RNA was isolated using TriZol reagent (Invitrogen). The isolated RNA is then reverse-transcribed using oligo(dT) primer and Mo-MLV reverse transcriptase (Invitrogen) with DNAse I (Ambion) treatment for 30 min. The one-tenth of the produced cDNA was amplified by PCR using Taq DNA polymerase (Invitrogen) and two reporter sequence-specific primers. The PCR products were fluorescently labeled by primer extension with 6-arboxyfluorescein (6-FAM) 5'-labeled reporter sequence-specific primer (2 min at 95 C, 20 s at 68 C and 10 min at 72 C) and these products were digested with 5U of HpaI (New England Biolabs) for 2h at 37 C. The fragments were purified using Qiaquick PCR columns (Qiagen), analyzed on an ABI 3130xL genetic analyzer (Applied Biosystems) with peak positions identified by using a set of X-rhodamine (ROX)-labeled MapMarker1000 molecular weight standards (BioVentures). The raw capillary electrophoresis data was processed using Attagraph software (Attagene).

Compound | outcome
CCN1CCCC1=O | inactive
O=c1c(O)c(-c2ccc(O)cc2O)oc2cc(O)cc(O)c12 | inactive
C=Cc1ccc(OC(C)=O)cc1 | inactive
Oc1ccc(-c2ccccc2)c(Cl)c1 | inactive
CC=CC(=O)OCC(C)C | inactive
Cc1c(C(=O)c2c[nH]n(C)c2=O)ccc(S(C)(=O)=O)c1C1=NOCC1 | inactive
CC1=C(O)C(=O)C(C)O1 (stereo not given) | inactive
CC1(C)CC(O)CC(C)(C)N1[O] | inactive
C=CCCCCCCCCOC(C)=O | inactive
CC(C)=NNC(N)=S | inactive
CCCCCCCCCCCCC | inactive
Nc1ncnc2nc[nH]c12 | inactive
CC(C)C(=O)OCCOc1ccccc1 | inactive
C[Si](C)(C)N[Si](C)(C)C | inactive
COc1nccnc1CC(C)C | inactive
CC(=O)OCc1ccccc1 | inactive
CCN1CN(CC)CN(CC)C1 | inactive
CCOC(=O)c1ccccc1C | inactive
O=C(Oc1ccccc1)c1ccccc1O | inactive
CCOC(=O)OC(=O)OCC | inactive

Compound | outcome
CCC(C)C(=O)OC (stereo not given) | inactive
c1ccc(-c2nc3ccccc3[nH]2)cc1 | inactive
CCCCCCCOC(=O)c1ccc(O)cc1 | inactive
COc1ccc(C(=O)/C(Br)=C\C(=O)O)cc1 | inactive
C=CC(=O)OCCCCCCCC(C)C | inactive
Nc1nc(N)nc(-c2ccccc2)n1 | inactive
CCOC(=O)/C=C\C(=O)OCC | inactive
NC(=O)Nc1ccccc1 | inactive
c1ccc(Nc2cccc3ccccc23)cc1 | inactive
CCOc1ccc(NC(N)=O)cc1 | inactive
Cc1c(O)cccc1O | inactive
CC(C)CCOCc1ccccc1 | inactive
C=C(C)C(=O)OCC(O)COc1ccc(C(C)(C)c2ccc(OCC(O)COC(=O)C(=C)C)cc2)cc1 (stereo not given) | inactive
Cn1ccnc1 | inactive
CCCCCC1=CCCC1=O | inactive
CCCC(C)C(=O)OCC (stereo not given) | inactive
c1ccc2c(c1)[nH]c1ccccc12 | inactive
CCCCOCC(C)O (stereo not given) | inactive
CCCCOCCOCCOC(C)=O | inactive
COC(=O)CC(C)CCC=C(C)C (stereo not given) | inactive
